Screens as filed in PubChem BioAssay.
Rows were chosen to be rich in hits. Some 6% of all compounds tested hit in one or more screens of this group.
DRD3 antagonist: D3 dopamine receptor (human) antagonism; P35462; D3R cells, DiscoveRx beta-arrestin luminescence, antagonist mode; hits give low values; 2.5% of 360,000 active; max response, negative = inhibition, %; in the data active = max response below about -50%; also: % is scaled to controls: 0 for no effect and ±100 for the full control effect
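Cells expressing the human receptor were seeded at 1500 cells/well, incubated overnight at 37 degrees C in 5% CO2, then exposed to library compounds with dopamine controls for 90 minutes at 37 degrees C before luminescent detection.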
D3 ag: D3 dopamine receptor (human) agonism. AID 652048. 0.58% of 410,000 active. D3R DiscoveRx beta-arrestin cells, luminescence, 90 min. P35462. max activation, %; in the data active = max activation above about 30%; also: 0% is about no effect
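Cells at 1500/well, incubated overnight, then treated with pinned compounds (dopamine as control) for 90 min at 37 degrees C. DiscoveRx reagent added for 30 - 60 minutes at room temperature; luminescence read.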
D1 PAM: potentiators of human D1 dopamine receptor; HEK293 TREx D1 cells, calcium flux, dopamine EC20 potentiation; 0.036% of 360,000 active; P21728; potentiation, % at 10 µM; in the data active = potentiation above about 30%; also: 0% is about no effect
Target sequence (P21728 whole entry, looked up): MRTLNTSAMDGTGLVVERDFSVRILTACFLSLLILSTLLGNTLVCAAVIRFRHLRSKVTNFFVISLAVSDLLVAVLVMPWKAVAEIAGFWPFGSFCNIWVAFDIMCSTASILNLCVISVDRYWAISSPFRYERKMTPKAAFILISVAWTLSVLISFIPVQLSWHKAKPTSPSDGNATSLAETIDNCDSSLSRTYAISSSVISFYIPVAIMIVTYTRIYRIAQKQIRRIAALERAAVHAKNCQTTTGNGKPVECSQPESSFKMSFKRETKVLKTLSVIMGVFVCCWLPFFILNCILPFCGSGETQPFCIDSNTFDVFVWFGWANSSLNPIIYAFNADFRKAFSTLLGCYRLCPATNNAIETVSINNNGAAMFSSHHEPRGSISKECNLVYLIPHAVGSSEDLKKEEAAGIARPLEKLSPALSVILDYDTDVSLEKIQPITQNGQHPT
D1 agonist: agonists of human D1 dopamine receptor; 1% of 360,000 active; activation, % at 2 µM; HEK293 T-REx D1 cells, calcium flux, agonist mode; P21728; AID 504660; in the data active = activation above about 30%; also: 0% is about no effect
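Tetracycline-induced HEK293 TREx D1 cells, force-coupled to calcium signalling, were dye-loaded with a no-wash calcium kit. Compound was pin-added after a 10 s baseline. Fluorescence was read kinetically at 1 cycle/s for 180 s, with calcium rises flagged as agonism.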
D1 antag: antagonists of human D1 dopamine receptor; P21728; AID 504652; HEK293 TREx D1 cells, calcium flux, dopamine EC80; hits give low values; 3.2% of 360,000 active; activity change, negative = inhibition, % at 10 µM; in the data active = activity change below about -30%; also: % is scaled to controls: 0 for no effect and ±100 for the full control effect
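Tetracycline-induced HEK293 Trex D1 cells, force-coupled to calcium, dye-loaded; compounds added and read 180 s, then EC80 dopamine added and calcium flux tracked kinetically another 180 s.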
An asterisk follows results filed as active.

Screening CC1CC(C)CN(C(CCc2ccccc2)C(=O)NC2CCCCC2)C1 (configuration not stated) returned DRD3 antagonist -29.6 and D3 ag -8.0.
For O=C(c1ccc2c(=O)n(Cc3ccco3)c(=S)[nH]c2c1)N1CCN(c2ccccc2)CC1 the results were DRD3 antagonist -50.2* and D3 ag -0.8.
`COC(=O)c1ccccc1NC(=O)COC(=O)CO/N=C(\C)c1ccc2c(c1)OCO2` gave DRD3 antagonist -12.1, D3 ag -0.6, D1 PAM 0.1, D1 agonist 6.8 and D1 antag -31.4*.
`CCCCCCN1C=CC=C/C1=C\C=C(C#N)C#N` gave DRD3 antagonist -10.3, D3 ag 8.8, D1 PAM 6.8, D1 agonist 63.7* and D1 antag -7.2.
For CC(=O)Cc1nsc(NC(=O)c2ccc(-c3ccc(Cl)cc3Cl)o2)n1 the results were DRD3 antagonist 22.8, D3 ag 4.0, D1 PAM -8.7, D1 agonist 4.3 and D1 antag -30.7*.
Cc1ccc(S(=O)(=O)NCCC(=O)N2CCCCC2)cc1 was read as D1 PAM 0.1, D1 agonist -0.8 and D1 antag 2.5.
Screening Cc1cccc(CCNc2nc3ccc(C)cc3n3cnnc23)c1 returned DRD3 antagonist -12.1, D3 ag -0.8, D1 PAM -1.1, D1 agonist 0.2 and D1 antag -21.1.
`O=C(NCCCN1CCN(Cc2ccccc2)CC1)C1CCN(S(=O)(=O)N2CCC3(CC2)OCCO3)CC1` gave DRD3 antagonist -0.4, D3 ag -3.1, D1 PAM -1.8, D1 agonist -2.9 and D1 antag 16.7.
NS(=O)(=O)c1ccc(NC(=S)NC(=O)c2ccc(-c3ccccc3)cc2)cc1 was read as DRD3 antagonist -13.9, D3 ag 38.3*, D1 PAM -7.6, D1 agonist 4.2 and D1 antag -10.7.
`Cc1ccc(CC(=O)NC2CCN(Cc3ccccc3)CC2)cc1` gave DRD3 antagonist -55.1*, D3 ag -9.6, D1 PAM -1.9, D1 agonist 0.8 and D1 antag -2.9.
Screening O=C(O)c1cccc(N2C(=O)c3ccc4c5c(ccc(c35)C2=O)C(=O)N(c2cccc(C(=O)O)c2)C4=O)c1 returned DRD3 antagonist -106.9*, D3 ag -37.8, D1 PAM 2.8, D1 agonist 1.3 and D1 antag -5.9.
Screening COc1cccc(NC(=S)NCCC(c2ccccc2)c2ccccc2)c1 returned DRD3 antagonist 0.0, D3 ag -6.5, D1 PAM -9.0, D1 agonist 19.7 and D1 antag -49.9*.
`O=C(Nc1ccccc1C(=O)O)c1ccc(NC(=O)C2CC2)cc1` gave DRD3 antagonist 53.5, D3 ag 14.5, D1 PAM -5.5, D1 agonist 1.4 and D1 antag -10.7.
`COc1cc(NC(=O)CSc2nnc(C)n3c2cc2oc(C)cc23)cc(OC)c1` gave D3 ag 5.7, D1 PAM -2.8, D1 agonist -1.1 and D1 antag -23.3.
`COc1ccc(C(=O)NNC(=S)NC(=O)C(C)(C)C)cc1` gave DRD3 antagonist -14.1, D3 ag 2.1, D1 PAM -4.1, D1 agonist 306.0* and D1 antag -34.9*.
For O=C(NN1C(=O)c2ccccc2NC1c1ccc([N+](=O)[O-])o1)c1ccc([N+](=O)[O-])cc1 (configuration not stated) the results were DRD3 antagonist -61.5*, D3 ag 1.0, D1 PAM -6.3, D1 agonist 0.4 and D1 antag -15.2.
Screening O=C(CN1CCN(c2nc(-c3ccccc3)cs2)CC1)Nc1ccc2c(c1)OCO2 returned DRD3 antagonist 20.0, D3 ag 11.7, D1 PAM -8.7, D1 agonist 1.8 and D1 antag -32.4*.
For CCOC(=O)C1=C(C)OC(N)=C(C#N)C1c1ccccc1 (configuration not stated) the results were DRD3 antagonist -12.2, D3 ag -4.0, D1 PAM 5.0, D1 agonist 1.8 and D1 antag 9.7.
`COc1ccc(CSCCNC(=S)Nc2ccccc2)cc1Cl` gave DRD3 antagonist -11.6, D3 ag -6.1, D1 PAM -7.6, D1 agonist 17.9 and D1 antag -33.2*.
For Cc1ccc(NC(=O)c2ccc(F)c(S(=O)(=O)NCCc3ccccc3)c2)cc1F the results were D3 ag 5.5, D1 PAM -0.8, D1 agonist 11.7 and D1 antag -30.2*.
`Cc1cc(Cl)nc(-n2nc(C)cc2C)n1` gave DRD3 antagonist -25.2, D3 ag -25.3, D1 PAM -4.5, D1 agonist 1.3 and D1 antag -41.8*.
`CC1CCCN(CCCOc2ccccc2-c2ccccc2)C1` (configuration not stated) gave DRD3 antagonist -67.1*, D3 ag -18.4, D1 PAM -10.8 and D1 agonist 9.3.
For COc1ccc(C2=CC(=O)CC(c3ccc(OC)cc3)C2)cc1 (configuration not stated) the results were DRD3 antagonist -9.5, D3 ag -12.1, D1 PAM -2.8, D1 agonist 5.4 and D1 antag -2.8.
`O=C(c1ccc(F)cc1)N1C2CCC1CC(O)(c1ccc(F)cc1)C2` (configuration not stated) gave DRD3 antagonist -54.2*, D3 ag -10.2, D1 PAM -0.8, D1 agonist 4.3 and D1 antag 18.8.
`COC(=O)CC(=O)Cc1nc(N)nc(Nc2ccc(C)c(C)c2)n1` gave DRD3 antagonist 7.5, D3 ag 6.8, D1 PAM -9.1, D1 agonist 0.5 and D1 antag -50.4*.
Screening CC(C)(C)c1nc(CN2CCOCC2)cc(CN2CCOCC2)c1O returned DRD3 antagonist -70.0*, D3 ag -2.6, D1 PAM 1.4, D1 agonist 0.7 and D1 antag 5.6.
Cc1cc(C)cc(C(O)c2ncc(-c3ccccc3Cl)[nH]2)c1 (configuration not stated) was read as DRD3 antagonist -29.4 and D3 ag -11.5.
O=C(NC1CCCCC1)c1nc(-c2c(F)cccc2F)oc1-c1ccccc1 was read as DRD3 antagonist 16.3 and D3 ag -1.1.
For O=C(NCc1cccc(Br)c1)c1ccc(-n2cnc3cccnc32)cc1 the results were D3 ag -17.2, D1 PAM -2.0, D1 agonist 2.1 and D1 antag 0.5.
For CCOC(=O)c1c2c3c(cccc3n(C)c1=O)C(=O)c1ccccc1-2 the results were DRD3 antagonist 94.8, D3 ag 29.1, D1 PAM 8.8, D1 agonist 1.8 and D1 antag -0.9.
